PubChem BioAssay
Inconclusive results are not listed. The source made the active and inactive calls.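 Rule for the calls, unless noted: active = growth inhibition above 25% in both replicates, a cutoff set 3 SD above the mean; inconclusive = above 25% in only one replicate; inactive = the rest.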

What was measured:
[1] = reducers of endogenous Her2 protein level, primary screen, SKBR3 breast tumor cells, AlphaScreen, ATP viability (AID 461;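 active = Her2 level under about 52% in both replicate screens, with viability over 70% of control, limit read from the data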;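 for Her2 level: lower value means less Her2 protein in the cells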;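 for viability: percent of carrier control wells set as 100% viability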); conditions: 18-24 h, measured here: SKBR3 viability, ATP luminescence, at 10 µM
[2] = target: Receptor tyrosine-protein kinase erbB-2 (Homo sapiens) (UniProt P04626); test: as above; conditions: 18-24 h, at 10 µM, stronger effect = lower value
[3] = SK-BR-3 cell growth inhibitors, pilot screen, 24 h, human (AID 572;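 active = viability at or below 10% of carrier control in both of two separate runs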;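 note: compound exposure lasted between 18 and 24 h rather than exactly 24 h; 100% = carrier-treated control wells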); conditions: SK-BR-3 viability, CellTiter-Glo luminescence, at 10 µM, stronger effect = lower value
[4] = HUVEC growth inhibition – cell-based, human, primary screen (AID 575;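 active = viability at or below 30% in both replicate assays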;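 note: 100% = median of untreated cell wells with 0.1% DMSO on each plate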); conditions: HUVEC proliferation, CellTiter-Glo luminescence, 72 h; at 10 µM; stronger effect = lower value
[5] = growth inhibitors of H69AR lung tumor, primary screen, human, duplicate replicates (AID 580;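 active = viability at or under a set limit in both replicates, limit being median viability minus 3 SD, cut at about 48% in these data, passing the limit was not always enough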;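 note: 100% = mean luminescence of untreated wells and 0% = no signal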); conditions: H69AR lung tumor cells viability, ATP luminescence, 72 h; at 10 µM; stronger effect = lower value
[6] = reversal of MRP1-mediated doxorubicin resistance, pilot screen, H69AR cells, doxorubicin co-treatment (AID 601;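 active = viability loss from added drug above about 55%, and viability with drug at most 40%, in both replicates, limit read from the data, passing the limit was not always enough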); conditions: CellTiter-Glo, 72 h, at 10 µM; for differential viability (reversal): stronger effect = higher value
[7] = 384-well plate pilot, post-Golgi transport modulator project, inhibition of yeast transport mutant growth (AID 636; in the data active = inhibition above about 31%); conditions: absorbance 615 nm, about 18 h, stronger effect = higher value
[8] = growth suppression of yeast trafficking mutant, preliminary HTS, modulators of trafficking downstream of Golgi apparatus project, 1536-format plate, OD 615 nm (AID 637; in the data active = inhibition above about 30%); conditions: yeast transport mutant growth, absorbance 615 nm, 18 h; stronger effect = higher value
[9] = OD615 S. cerevisiae growth inhibition, permissive medium, pilot counter-assay, permissive growth control for S. cerevisiae lifespan shortening project (AID 705); conditions: OD615, 24 h, at 10 µM, stronger effect = higher value
[10] = Restrictive medium S. cerevisiae growth inhibition, OD615, pilot screen of yeast lifespan reduction project, restrictive growth control (AID 706;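 active = growth inhibition above a set limit, 3 SD over mean compound inhibition, in both replicates, cut at about 43% in these data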;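 note: modified DeaD lifespan yeast strain shifted to restrictive glucose medium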); conditions: OD615, 48 h, at 10 µM, stronger effect = higher value
[11] = viability gain of MRP-1-high H69AR cells under doxorubicin, pilot screen, MRP-1 activator project, CellTiter-Glo, duplicate (AID 807;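 active = viability increase at or above a cutoff of the median across tested compounds plus 3 SD, cut at about 8.5% in these data, passing the limit was not always enough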;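 note: compound pretreatment 18-22 h then 72 h combined with doxorubicin; 0% = doxorubicin alone and 100% = vehicle without doxorubicin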); conditions: H69AR viability with doxorubicin, CellTiter-Glo luminescence; at 10 µM; stronger effect = higher value
[12] = growth suppression of beta-catenin knockout HCT116, pilot screen, human colon tumor cells (AID 823;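 active = cell viability at or below a set limit in both duplicate runs, the limit being the all-compound median minus 4 SD, cut at about 23% in these data, passing the limit was not always enough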;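 note: 0% = wells killed by 20 µM Hyamine and 100% = untreated DMSO cell wells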); conditions: CellTiter-Glo, 60 h, at 10 µM, stronger effect = lower value
[13] = growth suppression of PTEN-deleted HCT116, pilot screen, cell-based, HCT116 clonal line, CellTiter-Glo (AID 824;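 active = viability at or below 27.92% in each of two runs, the all-compound median minus 4 SD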;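 note: 0% = 20 µM Hyamine control and 100% = vehicle cell control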); conditions: 60 h, at 10 µM, stronger effect = lower value
[14] = inhibitors of the yeast RAM network, pilot screen, dse1pr::URA3 reporter, 5-FOA selection (AID 869;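 active = inhibition over a set limit, the all-compound mean plus 3 SD, in both replicate runs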;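 note: 0% = DMSO wells with no growth and 100% = 10 µM 1-NA-PP1 with full growth; RAM network block rescues cells from 5-FOA so hits raise OD615 growth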); conditions: S. cerevisiae dse1pr::URA3 5-FOA growth, OD615, 2 d; at 10 µM; stronger effect = higher value; strain carries analog-sensitive mutant Cbk1 kinase
[15] = RAM signaling pathway blockade in yeast – S. cerevisiae, Pdr1DBD-CYC8 efflux-inhibited sensitized strain, primary screen (AID 1298;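 active = RAM network inhibition above 8.4% in each of two replicates, 3 SD over the compound average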;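 note: 0% = DMSO untreated cells without growth and 100% = 10 µM 1-NA-PP1 full growth; higher means more yeast growth rescued from 5-FOA killing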); conditions: S. cerevisiae cbk1-as DSE1-URA3 strain, 5-FOA growth OD615, 2 d; at 50 µM; stronger effect = higher value
[16] = H69AR cells + 2 uM doxorubicin, measured here: viability with 2 uM doxorubicin, stronger effect = lower value
[17] = H69AR cells, compound alone cytotoxicity

Sequence of Receptor tyrosine-protein kinase erbB-2 (Homo sapiens) (P04626 whole entry, looked up): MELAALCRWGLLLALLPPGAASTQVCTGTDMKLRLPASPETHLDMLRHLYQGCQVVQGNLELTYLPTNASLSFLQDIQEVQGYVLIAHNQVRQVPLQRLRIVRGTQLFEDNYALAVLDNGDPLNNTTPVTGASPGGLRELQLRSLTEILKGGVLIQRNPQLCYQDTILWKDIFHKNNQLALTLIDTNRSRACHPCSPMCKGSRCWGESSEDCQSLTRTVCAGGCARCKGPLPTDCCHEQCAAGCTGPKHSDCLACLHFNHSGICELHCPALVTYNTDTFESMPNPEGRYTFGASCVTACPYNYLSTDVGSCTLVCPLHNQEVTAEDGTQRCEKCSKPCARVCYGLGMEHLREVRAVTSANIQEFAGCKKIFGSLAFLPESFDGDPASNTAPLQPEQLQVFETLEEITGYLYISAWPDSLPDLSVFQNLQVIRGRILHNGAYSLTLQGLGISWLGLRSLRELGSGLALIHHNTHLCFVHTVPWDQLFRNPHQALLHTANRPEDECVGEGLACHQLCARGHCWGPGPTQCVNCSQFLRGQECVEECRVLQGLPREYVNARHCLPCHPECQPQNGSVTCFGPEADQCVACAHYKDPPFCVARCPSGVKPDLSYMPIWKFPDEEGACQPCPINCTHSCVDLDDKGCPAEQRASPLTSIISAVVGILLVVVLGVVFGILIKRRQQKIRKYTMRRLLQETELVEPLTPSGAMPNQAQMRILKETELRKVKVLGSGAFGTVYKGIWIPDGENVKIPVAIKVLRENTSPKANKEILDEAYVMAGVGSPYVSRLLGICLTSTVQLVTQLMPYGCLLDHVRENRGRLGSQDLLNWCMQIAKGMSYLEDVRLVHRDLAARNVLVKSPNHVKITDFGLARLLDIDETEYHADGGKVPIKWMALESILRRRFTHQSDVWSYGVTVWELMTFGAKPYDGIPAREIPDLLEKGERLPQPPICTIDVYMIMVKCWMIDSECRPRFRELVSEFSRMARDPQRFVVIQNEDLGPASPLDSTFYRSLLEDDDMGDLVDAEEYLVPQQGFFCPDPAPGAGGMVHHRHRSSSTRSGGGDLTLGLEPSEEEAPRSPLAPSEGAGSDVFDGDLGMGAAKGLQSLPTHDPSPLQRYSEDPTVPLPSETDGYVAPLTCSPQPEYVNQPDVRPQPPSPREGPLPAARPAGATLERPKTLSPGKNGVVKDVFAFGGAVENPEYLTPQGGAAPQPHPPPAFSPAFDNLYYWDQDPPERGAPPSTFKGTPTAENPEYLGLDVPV

## CCCSCCCNC(=O)Cn1cc2c(n1)CCC(C)C2 (stereo not drawn)
[1]
  viability: 99.5%
[2]
  Her2 level: 106% (inactive)
[3]
  viability: 99.5% (inactive)
[4]
  viability: 101% (inactive)
[5]
  viability: 98.8% (inactive)
[6]; H69AR cells + 2 uM doxorubicin
  differential viability (reversal): 7.85% (inactive)
[6]; [16]
  viability: 91%
[6]; [17]
  viability: 98.8%
[7]
  inhibition: 4.49% (inactive)
[8]
  inhibition: -0.67% (inactive)
[9]
  growth inhibition: 3.59% (inactive)
[10]
  growth inhibition: 1.5% (inactive)
[11]
  viability increase: -0.9% (inactive)
[12]
  viability: 102% (inactive)
[13]
  viability: 95.7% (inactive)
[14]
  inhibition: 0.775% (inactive)
[15]
  RAM network inhibition: 1.33% (inactive)

## O=C(C1CCN(S(=O)(=O)c2cccc3cccnc23)CC1)N1CCN(C2CCCCC2)CC1
[1]
  viability: 102%
[2]
  Her2 level: 102% (inactive)
[3]
  viability: 102% (inactive)
[4]
  viability: 99.9% (inactive)
[5]
  viability: 102% (inactive)
[6]; H69AR cells + 2 uM doxorubicin
  differential viability (reversal): 2.56% (inactive)
[6]; [16]
  viability: 99.2%
[6]; [17]
  viability: 102%
[7]
  inhibition: -2.8% (inactive)
[8]
  inhibition: -0.49% (inactive)
[9]
  growth inhibition: 6.08% (inactive)
[10]
  growth inhibition: 0.815% (inactive)
[11]
  viability increase: -2.03% (inactive)
[12]
  viability: 97.8% (inactive)
[13]
  viability: 98.7% (inactive)
[14]
  inhibition: 1.12% (inactive)
[15]
  RAM network inhibition: 7.73% (inactive)

## CCOC(=O)c1ccccc1NC(=O)CSc1nccn1C
[1]
  viability: 89%
[2]
  Her2 level: 94% (inactive)
[3]
  viability: 89% (inactive)
[4]
  viability: 94% (inactive)
[5]
  viability: 108% (inactive)
[6]; H69AR cells + 2 uM doxorubicin
  differential viability (reversal): 15.5% (inactive)
[6]; [16]
  viability: 92.7%
[6]; [17]
  viability: 108%
[7]
  inhibition: 0.91% (inactive)
[8]
  inhibition: -3.44% (inactive)
[9]
  growth inhibition: -4.88% (inactive)
[10]
  growth inhibition: 3.13% (inactive)
[11]
  viability increase: -1.73% (inactive)
[12]
  viability: 102% (inactive)
[13]
  viability: 98.2% (inactive)
[14]
  inhibition: 1.55% (inactive)
[15]
  RAM network inhibition: 1.28% (inactive)

## COC(=O)Cn1c(CN2CCOCC2)nc2c1c(=O)n(C)c(=O)n2C
[1]
  viability: 81.5%
[2]
  Her2 level: 86.5% (inactive)
[3]
  viability: 81.5% (inactive)
[4]
  viability: 89.2% (inactive)
[5]
  viability: 99.8% (inactive)
[6]; H69AR cells + 2 uM doxorubicin
  differential viability (reversal): 5.79% (inactive)
[6]; [16]
  viability: 94%
[6]; [17]
  viability: 99.8%
[7]
  inhibition: -4% (inactive)
[8]
  inhibition: -2% (inactive)
[9]
  growth inhibition: -0.42% (inactive)
[10]
  growth inhibition: 1.05% (inactive)
[11]
  viability increase: -0.73% (inactive)
[12]
  viability: 104% (inactive)
[13]
  viability: 96.7% (inactive)
[14]
  inhibition: 1.2% (inactive)
[15]
  RAM network inhibition: -1.44% (inactive)

## Cc1ccc(S(=O)(=O)N2CCC(C(=O)N3CCN(Cc4ccccc4)CC3)CC2)cc1
[1]
  viability: 99%
[2]
  Her2 level: 91% (inactive)
[3]
  viability: 99% (inactive)
[4]
  viability: 100% (inactive)
[5]
  viability: 85.3% (inactive)
[6]; H69AR cells + 2 uM doxorubicin
  differential viability (reversal): -15.4% (inactive)
[6]; [16]
  viability: 101%
[6]; [17]
  viability: 85.3%
[7]
  inhibition: -1.73% (inactive)
[8]
  inhibition: -0.33% (inactive)
[9]
  growth inhibition: -8.33% (inactive)
[10]
  growth inhibition: 0.335% (inactive)
[11]
  viability increase: 1.01% (inactive)
[12]
  viability: 90.5% (inactive)
[13]
  viability: 92.6% (inactive)
[14]
  inhibition: 2.2% (inactive)
[15]
  RAM network inhibition: 4.44% (inactive)

## CCc1ccccc1N1CC23C=CC(O2)C(C(=O)O)C3C1=O (stereo not drawn)
[1]
  viability: 102%
[2]
  Her2 level: 93.5% (inactive)
[3]
  viability: 102% (inactive)
[4]
  viability: 101% (inactive)
[5]
  viability: 86.7% (inactive)
[6]; H69AR cells + 2 uM doxorubicin
  differential viability (reversal): -2.65% (inactive)
[6]; [16]
  viability: 89.3%
[6]; [17]
  viability: 86.7%
[7]
  inhibition: -7.2% (inactive)
[8]
  inhibition: 0.83% (inactive)
[9]
  growth inhibition: 1.68% (inactive)
[10]
  growth inhibition: -5.72% (inactive)
[11]
  viability increase: 1.1% (inactive)
[12]
  viability: 96% (inactive)
[13]
  viability: 102% (inactive)
[14]
  inhibition: 0.365% (inactive)
[15]
  RAM network inhibition: 1.2% (inactive)

## COc1cccc(NC(=O)c2ccco2)c1
[1]
  viability: 99%
[2]
  Her2 level: 116% (inactive)
[3]
  viability: 99% (inactive)
[4]
  viability: 94.5% (inactive)
[5]
  viability: 94.9% (inactive)
[6]; H69AR cells + 2 uM doxorubicin
  differential viability (reversal): 7.72% (inactive)
[6]; [16]
  viability: 87.2%
[6]; [17]
  viability: 94.9%
[7]
  inhibition: -3.38% (inactive)
[8]
  inhibition: -4.33% (inactive)
[9]
  growth inhibition: -0.175% (inactive)
[10]
  growth inhibition: 6.41% (inactive)
[11]
  viability increase: -4.31% (inactive)
[12]
  viability: 107% (inactive)
[13]
  viability: 98.7% (inactive)
[14]
  inhibition: 0.235% (inactive)
[15]
  RAM network inhibition: -0.82% (inactive)

## Cc1cccc(NC(=O)Nc2cccc(C#N)c2)n1
[1]
  viability: 100%
[2]
  Her2 level: 66.5% (inactive)
[3]
  viability: 100% (inactive)
[4]
  viability: 63.2% (inactive)
[5]
  viability: 84% (inactive)
[6]; H69AR cells + 2 uM doxorubicin
  differential viability (reversal): -3.47% (inactive)
[6]; [16]
  viability: 87.5%
[6]; [17]
  viability: 84%
[7]
  inhibition: 0.38% (inactive)
[8]
  inhibition: 3.67% (inactive)
[9]
  growth inhibition: -8.45% (inactive)
[10]
  growth inhibition: 0.81% (inactive)
[11]
  viability increase: -4.03% (inactive)
[12]
  viability: 43.5% (inactive)
[13]
  viability: 46% (inactive)
[14]
  inhibition: 3.24% (inactive)
[15]
  RAM network inhibition: 2.88% (inactive)

## Cc1cc(C)c(NC(=O)CSc2nc3c(c(=O)n2C)SC(C)C3)c(C)c1 (stereo not drawn)
[1]
  viability: 93.5%
[2]
  Her2 level: 118% (inactive)
[3]
  viability: 93.5% (inactive)
[4]
  viability: 96.7% (inactive)
[5]
  viability: 90% (inactive)
[6]; H69AR cells + 2 uM doxorubicin
  differential viability (reversal): -6.17% (inactive)
[6]; [16]
  viability: 96.2%
[6]; [17]
  viability: 90%
[7]
  inhibition: -2.67% (inactive)
[8]
  inhibition: 10% (inactive)
[9]
  growth inhibition: -7.85% (inactive)
[10]
  growth inhibition: -17.5% (inactive)
[11]
  viability increase: -0.13% (inactive)
[12]
  viability: 85.7% (inactive)
[13]
  viability: 77.5% (inactive)
[14]
  inhibition: 1.58% (inactive)
[15]
  RAM network inhibition: 4.95% (inactive)
